In article PMC7819943, “Rice protein-binding microarrays: a tool to detect cis-acting elements near promoter regions in rice” one finds binding signal data, which are given here for 45 sequences.

Over roughly 35,000 sequences, “fluorescence intensity (a.u.)” has its median near 10,000; the highest 2% begin near 52,000. What follows is part of a selection rich in the highest values, with near analogues and random picks from the rest.

The target in the experiment is T1, OsWOX13 (Oryza sativa, UniProt Q5QMM3 1-267).
T1 sequence: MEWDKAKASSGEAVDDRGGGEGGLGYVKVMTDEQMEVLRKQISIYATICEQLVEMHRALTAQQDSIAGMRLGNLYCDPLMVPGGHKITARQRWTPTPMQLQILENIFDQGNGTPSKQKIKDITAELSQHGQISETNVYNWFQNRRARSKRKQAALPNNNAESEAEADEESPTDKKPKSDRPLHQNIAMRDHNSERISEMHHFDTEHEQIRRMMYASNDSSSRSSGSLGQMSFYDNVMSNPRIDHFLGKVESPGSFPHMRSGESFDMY
Description: protein-binding microarray (RPBM); PBS, 2% BSA, 51.3 ng/ul salmon testes DNA, 50 uM zinc acetate, 200 nM TF, 25 C, 1 h; high values mean tight binding. To be noted: protein: recombinant; tags: N-terminal polyhistidine and DsRed monomer fusion (pET32a); label: CyDye5-dUTP incorporated in the synthesized complementary strand; 3' TTTTT single-stranded linker to array surface; dsDNA, one strand shown. In short, it runs like this:
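Binding signal is reported as fluorescence intensity per feature (arbitrary units) from an Axon 4000B scanner. Incubation used 200 nM of each Ni–NTA-purified, N-terminally polyhistidine- and DsRed-fused transcription factor from E. coli BL21-CodonPlus on a double-stranded custom Agilent array for 1 h at 25 °C, with 50 µM zinc acetate in the buffer, followed by washing.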
On to “TGGAAGAAATTGATGTAATGCTCTGGCCTTTTCATGGATACGGAGTCACCTAGTGCAG”, for which the binding signal is 8100 fluorescence intensity (a.u.).

In the case of “GCTAATTAAATTAATAATTCATCTTAGGAATCACAGCGTCCGGAGTCACCTAGTGCAG”, the binding signal is 39000 fluorescence intensity (a.u.). In the case of “CGCTTAATGACTTCACTTTGTCCTCGGATGATTTGCGTCCCGGAGTCACCTAGTGCAG”, the binding signal is 11700 fluorescence intensity (a.u.). Regarding “CCCAGTCAATCTCCCCATCTCCTCGGCCTCGGCAATAGTACGGAGTCACCTAGTGCAG”, the binding signal is 7200 fluorescence intensity (a.u.). The same measure for “GATAGATAGATAGATAGATAGATAGATAGATACTAGTACACGGAGTCACCTAGTGCAG”: 37000 fluorescence intensity (a.u.); for “GCTTAATTAGCCGCTTCAGTTGCACAGTAACTGAGGAACCCGGAGTCACCTAGTGCAG”: 32700 fluorescence intensity (a.u.); for “TGTAATAATAATTTAATCGATCTTTCAAGGGGCATTCTCGCGGAGTCACCTAGTGCAG”: 8040 fluorescence intensity (a.u.). As for “TTTAGATTGCTAAACACACATGTATATATAAGTTTTATTTCGGAGTCACCTAGTGCAG”, the binding signal is 5900 fluorescence intensity (a.u.).

As to “TCGATTGACTGCATCTTTTCCTGAAAGTGAACATGCAGTGCGGAGTCACCTAGTGCAG”, the binding signal is 32500 fluorescence intensity (a.u.). The same measure for “TGTAATCTATCAAGAATCCATTACTGAGACACAAATGCATCGGAGTCACCTAGTGCAG”: 4280 fluorescence intensity (a.u.); for “TCCTAATTAATGTTAGAAATTTTCCTAATTAATGCTAGAACGGAGTCACCTAGTGCAG”: 28600 fluorescence intensity (a.u.); for “TTAAATTGACTATAGTTGATTTGTAGCCTACAATTGGCAGCGGAGTCACCTAGTGCAG”: 64600 fluorescence intensity (a.u.). With “ACTAGTATTAAATTGACTATAAATGATTTGGAGTTAGTAGCGGAGTCACCTAGTGCAG” the figure was 26300 fluorescence intensity (a.u.). In the case of “TGTAACTATTATATAAATTGGCTATTAAGTTTGACTATAGCGGAGTCACCTAGTGCAG”, the binding signal was 17800 fluorescence intensity (a.u.). As to “CGTTGATTATTGCGATCGAAACCGTCTCATATAATTTTGCCGGAGTCACCTAGTGCAG”, the binding signal was 52500 fluorescence intensity (a.u.).

On to “TATAATTGATCTTTGTAGTTATTTTGTTGCATACATAAGACGGAGTCACCTAGTGCAG”, for which the binding signal was 29100 fluorescence intensity (a.u.). The same measure for “ACATATATAAGTTGATTGATTTGTTATTATAGACGACGAGCGGAGTCACCTAGTGCAG”: 55400 fluorescence intensity (a.u.). With “GAGTTGATTTGCGTTGTCTCTCCGTCTCTTTCTTATTAATCGGAGTCACCTAGTGCAG” the figure was 20800 fluorescence intensity (a.u.); with “ACTAAAATTTGATAAAATTTATTTTGCCTATAATATAAACCGGAGTCACCTAGTGCAG”, 6120 fluorescence intensity (a.u.). For the sequence “TAGTTATATTTGATTATCTTGCGAACCTATATATAATATGCGGAGTCACCTAGTGCAG”, the binding signal was 5250 fluorescence intensity (a.u.). As for “AAGTTATATATATTGATGATTTATACAACTTTGTTGGTGACGGAGTCACCTAGTGCAG”, the binding signal was 3620 fluorescence intensity (a.u.). With “TGGTTATTATATTGATTATAGATAATTTGAAGTTAGTAGTCGGAGTCACCTAGTGCAG” the figure was 31500 fluorescence intensity (a.u.); with “CTATTGATTATGATAATTTGAAGTTATATAGCTTGATTTGCGGAGTCACCTAGTGCAG”, 57700 fluorescence intensity (a.u.); with “AACTTGAAACAATTTGATTTTGACTAAAGTCAAAACGTCTCGGAGTCACCTAGTGCAG”, 4710 fluorescence intensity (a.u.). With “ATTTTGACTGATGTGACGTTTGCGTGGCTGGTTTGATTAGCGGAGTCACCTAGTGCAG” the figure was 28900 fluorescence intensity (a.u.); with “CTTAAACAAATGATAGTACGATCCCATCTGATTGGGTGTTCGGAGTCACCTAGTGCAG”, 7540 fluorescence intensity (a.u.); with “ACTGATAACAAAATAATTTATAGGTAAAACTTTTAATATGCGGAGTCACCTAGTGCAG”, 7340 fluorescence intensity (a.u.). With “TGTCACAGGTAAATCACTGCAATTAGCGAGTCATGGCTCACGGAGTCACCTAGTGCAG” the figure was 8530 fluorescence intensity (a.u.); with “GTGGCATTTAGGTAATTAATTTAGTTTTATTTGTTACCTGCGGAGTCACCTAGTGCAG”, 10200 fluorescence intensity (a.u.); with “GGCTTAATTGTTGATTAAACATCAGGCTCTTCTTGCATATCGGAGTCACCTAGTGCAG”, 54900 fluorescence intensity (a.u.).

Take “TTTAAGATGATCAGATTTCTAATTGCAGTTCACCTTAACTCGGAGTCACCTAGTGCAG”: the binding signal is 7420 fluorescence intensity (a.u.). The same measure for “CCGGTCTCCAAATCTTTATTAATTGCTTCCTCAAAACCCCCGGAGTCACCTAGTGCAG”: 3980 fluorescence intensity (a.u.); for “TAAACCTAATTAATCATCATTAGCAAATGTTTACTGTAGCCGGAGTCACCTAGTGCAG”: 30400 fluorescence intensity (a.u.). Take “TGATGAGATTGATCCGATGATCTCCTCTTTAAATTTCTCGCGGAGTCACCTAGTGCAG”: the binding signal is 19100 fluorescence intensity (a.u.). With “CACATCAACCTGCACCAATCATGCCATCGAGATCACAACACGGAGTCACCTAGTGCAG” the figure was 3970 fluorescence intensity (a.u.); with “TTTAATTAATTGTAGGACAAGATAGCAAACGTGTGGCTACCGGAGTCACCTAGTGCAG”, 59900 fluorescence intensity (a.u.); with “AGAGATTATTGAATATTGTTGCGATGACTTATAATCTTATCGGAGTCACCTAGTGCAG”, 5070 fluorescence intensity (a.u.).

As for “CTGAAACTGATTGAACTTTTGTCCATTTTCAGATCGTGTACGGAGTCACCTAGTGCAG”, the binding signal was 49400 fluorescence intensity (a.u.). With “AGCTAATACTTAATTAATCACGCGTTAATGGACTGCTCCGCGGAGTCACCTAGTGCAG” the figure was 26700 fluorescence intensity (a.u.); with “TCCACTCAATCTTCTGTTTCTATTTCCCCGTAATCGAAGCCGGAGTCACCTAGTGCAG”, 4630 fluorescence intensity (a.u.); with “TCCAGTGATTAATCTCTTCTCCATCTCTGCCCTGCACCCTCGGAGTCACCTAGTGCAG”, 21400 fluorescence intensity (a.u.). The same measure for “ATGGCTAATTATGGACTAATTAGACTCAAAAGATTCGTTTCGGAGTCACCTAGTGCAG”: 19800 fluorescence intensity (a.u.). The same measure for “TTGGAGATGATTGATTGGAAATCTTCTTCCAGTCTCCTCTCGGAGTCACCTAGTGCAG”: 61700 fluorescence intensity (a.u.); for “TTAATATAAAAGTAATTATTTAAATTGTAGAAACAATTTACGGAGTCACCTAGTGCAG”: 5710 fluorescence intensity (a.u.). As to “AATAATTGAATATATTTTCATAATAAATTTGTCTTGGGTTCGGAGTCACCTAGTGCAG”, the binding signal is 44400 fluorescence intensity (a.u.).
